This note sets out measurements from the supplement of paper PMC6555819.

What all share (test): PBM binding z-score (relative to random genomic background probes); higher = stronger binding; sequences stand for … in GC…GCGATTGACAGCGTAGAATGAAGG
Assay [1] relates to FXR:RXRa (NR concentration 270 nM, RXRa partner concentration 90 nM). Put shortly:
(§1)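 Random background probes are the reference for binding z-scores. These scores derive from regression-normalized fluorescence on custom Agilent 4×180K protein-binding microarrays incubated 1 h with ligand-free nuclear receptor dimers. Binding was detected with antibodies against each partner (one per run).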

In assay [2] the test system is LXRa:RXRa (NR concentration 270 nM, RXRa partner concentration 90 nM). Put shortly: as §1
Assay [3] concerns LXRa homodimer (NR concentration 270 nM). Put shortly: as §1
The test system of assay [4] is LXRb:RXRa (NR concentration 270 nM, RXRa partner concentration 90 nM). Put shortly:
as §1

Assay [5] concerns LXRb homodimer (NR concentration 270 nM). Put shortly: as §1
The test system of assay [6] is PPARa:RXRa (NR concentration 270 nM, RXRa partner concentration 90 nM). Put shortly:
as §1

For assay [7], the system named is PPARg:RXRa (NR concentration 180 nM, RXRa partner concentration 90 nM). Summed up: as §1
For assay [8], the system named is PPARg:RXRa 270nM:90nM, anti-RXR (NR concentration 270 nM, RXRa partner concentration 90 nM). Summed up:
as §1

The test system of assay [9] is PPARg:RXRa 30nM:10nM, anti-RXR (NR concentration 30 nM, RXRa partner concentration 10 nM). Put shortly: as §1
The test system of assay [10] is PPARg:RXRa 90nM:30nM, anti-RXR (NR concentration 90 nM, RXRa partner concentration 30 nM). Put shortly: as §1
The test system of assay [11] is PPARg:RXRa DBDmut IVT, anti-RXR (DBD mutation: RXRa K156A/R161A, NR concentration 270 nM, RXRa partner concentration 90 nM). Put shortly:
as §1

Assay [12] relates to PPARg:RXRa IVT, anti-PPARg (NR concentration 270 nM, RXRa partner concentration 90 nM). Summed up:
as §1

The test system of assay [13] is PPARg DBDmut:RXRa IVT, anti-PPARg (DBD mutation: PPARg1 K132A/R137A, NR concentration 270 nM, RXRa partner concentration 90 nM). Put shortly: as §1
Assay [14] has as its system PPARg DBDmut IVT, anti-PPARg (DBD mutation: PPARg1 K132A/R137A, NR concentration 270 nM). Put shortly:
as §1

Assay [15] concerns PPARg homodimer (NR concentration 180 nM). Put shortly: as §1
Assay [16] relates to PXR:RXRa (NR concentration 270 nM, RXRa partner concentration 90 nM). Summed up: as §1
Assay [17] concerns PXR homodimer (NR concentration 270 nM). Summed up: as §1
Assay [18] deals with RARa:RXR (NR concentration 270 nM, RXRa partner concentration 90 nM). Put shortly: as §1
The subject of assay [19] is RARa homodimer (NR concentration 270 nM). Put shortly: as §1
Assay [20] relates to RARb:RXRa (NR concentration 270 nM, RXRa partner concentration 90 nM). Summed up:
as §1

On to TCGAGTAGGTTACCAATGGGGCGTTCAGCTTTCT, for which the PBM binding z-score was -0.0945 in [1]; 0.41 in [2]; -0.684 in assay [3]; 0.47 in assay [4]; -0.564 in assay [5]; 1.09 in assay [6]. Also, the PBM binding z-score was -0.0878 in assay [7]; 1.06 in [8]; 0.919 in [9]; 1.03 in [10]; 3.2 in assay [11]; 2.46 in [12]. Further, the PBM binding z-score in [13] was -0.504; in assay [14] it was -0.846; in assay [15] it was 0.122; in assay [16] it was -0.176; in assay [17] it was -0.801; in assay [18], 0.167. In addition, the PBM binding z-score in [19] was -0.443; in assay [20], 0.773.

Turning to TCTATTAGTTGCAGGGCAACCGACGAGTCCGTTT, the PBM binding z-score in [1] is 0.562; in assay [2], 0.804; in assay [3], 0.147; in [4] it was 0.702; in assay [5], 0.559; in assay [6], 0.736. Also, the PBM binding z-score in assay [7] is -0.219; in assay [8], 1.62; in assay [9], 3.41; in assay [10], 2.38; in assay [11] it was 2.17; in [12], 1.01. In addition, the PBM binding z-score in assay [13] came to 0.15; in [14] it was 1.26; in assay [15], 0.494; in assay [16] it was 0.353; in assay [17], 0.498; in assay [18] it was 0.391. Also, the values for the PBM binding z-score in assay [19] and in assay [20] were 0.736 and 0.851, respectively.

Take CCATACGGGTCACTGACAGGTTATAGCATTTGGA: the PBM binding z-score in [1] was 4.49; in assay [2], 4.04; in assay [3] it was 0.394; in [4], 3.31; in assay [5], 0.0673; in assay [6] it was 4.83. In addition, the PBM binding z-score in assay [7] is 3.92; in assay [8], 3.76; in assay [9] it was 1.43; in [10], 2.41; in assay [11] it was 2.31; in [12] it was 3.21. Moreover, the PBM binding z-score came to 0.442 in assay [13]; 0.0659 in [14]; 2.58 in assay [15]; 3.55 in assay [16]; 0.194 in [17]; 4.58 in assay [18]. For the same sequence, the PBM binding z-score worked out at 1.68 in assay [19] and 3.81 in assay [20].

Consider GGAACGAGGGCTAGTTGATAGCAGAGTTTGATGG, for which the PBM binding z-score is -0.569 in assay [1]; -0.717 in assay [2]; -0.679 in assay [3]; -0.908 in [4]; -0.992 in assay [5]; -0.745 in assay [6]. Also, the PBM binding z-score in assay [7] was 0.203; in assay [8] it was -0.227; in assay [9] it was -0.133; in assay [10], -0.567; in assay [11], 0.122; in assay [12], -0.508. For the same sequence, the PBM binding z-score is -0.313 in assay [13]; -0.827 in assay [14]; -0.214 in assay [15]; -0.534 in assay [16]; -0.283 in assay [17]; -0.627 in [18]. The PBM binding z-score in [19] is -0.525; in [20], -0.19.

Turning to TTACCAAGGTGAGCTGAGGCCGTTGATCCAACTC, the PBM binding z-score in assay [1] was 0.053; in [2] it was -0.536; in assay [3], -0.916; in [4], -0.569; in [5], -1.39; in [6] it was 0.236. Also, the PBM binding z-score was -0.296 in assay [7]; -0.253 in assay [8]; -0.438 in [9]; -0.329 in [10]; 0.88 in [11]; 1.24 in [12]. For the same sequence, the PBM binding z-score was -0.955 in [13]; -0.387 in assay [14]; -0.831 in assay [15]; 2.17 in assay [16]; -0.968 in assay [17]; 1.15 in [18]. Besides, the PBM binding z-score in [19] is -1.4; in assay [20], 1.09.

As for TCATATAGGTAAACATGTGAAAGTCCGTAAGTTA, the PBM binding z-score in assay [1] was 0.869; in [2], 0.742; in assay [3], 0.308; in [4] it was 0.769; in [5], 0.208; in assay [6], 1.58. Also, the PBM binding z-score in assay [7] came to 1.86; in assay [8], 2.39; in assay [9] it was 3.92; in assay [10], 3.22; in assay [11], 4.4; in assay [12] it was 3.17. Further, the PBM binding z-score was found to be 1.32 in assay [13]; 1.79 in [14]; 0.718 in assay [15]; 0.808 in [16]; 0.34 in assay [17]; 0.815 in assay [18]. Further, the PBM binding z-score in assay [19] came out at 1.18; in assay [20], 0.412.

As for TCTAGCAGTCCAGAGGGTCACTCAAGAGGTACGG, the PBM binding z-score was 0.754 in assay [1]; 0.962 in [2]; -0.326 in assay [3]; 1.19 in assay [4]; -1.12 in assay [5]; 2.06 in [6]. Also, the PBM binding z-score was found to be 0.609 in assay [7]; 1.52 in [8]; 2.05 in assay [9]; 1.63 in [10]; 0.669 in assay [11]; 0.15 in assay [12]. For the same sequence, the PBM binding z-score in [13] is -0.632; in [14], -0.476; in assay [15], 0.412; in assay [16] it was 1.67; in assay [17], -0.406; in assay [18] it was 2.48. Also, the PBM binding z-score in [19] is 0.0783; in [20], 2.07.
